± gives the standard deviation of the averaged measurements. The full ranking holds about 25,000 sequences; the median of “ln(normalized median fluorescence intensity)” is about 7.9, and the highest 2% start at about 11. The sample as a whole holds a higher share of the highest values than the screen did.
Test system: PfAP2-I AP2 domain 3 (GST-tagged)
Test: gcPBM binding intensity (ln(normalized median fluorescence intensity)); higher = stronger DNA binding
In short: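 GST-tagged P. falciparum DNA-binding domains produced in E. coli were incubated for 1 h on an Agilent 4 × 180k array of primer-extended double-stranded 36-bp intergenic genomic probes with negative controls. Binding intensity is the highest Masliner-normalised natural-log median intensity across replicate spots of either probe orientation, with bound protein detected by Alexa488 anti-GST antibody at 488 nm.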

Sequence | gcPBM binding intensity (ln)
AATAAAATGAGATGTTGTACAGTTTTGATATATGCA [XGTACX_site3052] | 7.96 ± 0.19
ATGGTGCAACATTATGCACACCGTTAAATAACTAAT [CACACA_site9280] | 11.5 ± 0.7
TTTTTTTTTTTTTTTTTTTTTTTTGGGTCCCATACA [CACACA_negctrl_site913] | 8.1 ± 0.63
AAAAATACAATTTTCTTGCACTTTGTTGCATTGTAA | 9.79 ± 0.32
AAATATTCATAGTATACACACATTTATTTATAACCA [CACACA_site6502] | 7.88 ± 0.52
TTTATTTTCCAAAGGGTGCACATAGTTGAAACGATA | 11.1 ± 0.44
TTAATATAACTTTTTGCACACTTAATTTTTTTTTTT [CACACA_site3364] | 9.32 ± 0.085
ATATAATATTTTAGAGTGCACCGATAACAATAAATA [GTGCAC_site9754] | 10.4 ± 0.17
AAGTATTTTTTTACATGTACATATATATATATATAT [XGTACX_site5065] | 9.4 ± 0.56
AATAAATAAATAAGTACACACATATAAATATAAATA [CACACA_site6271] | 7.91 ± 0.25
TTTTTACTATAAGGGGAAAAAAAAAAAAATAATATA [XGTACX_negctrl_site279] | 7.78 ± 0.28
AAATAACAAAAGAAGGTGCTCATAAAAATTCATACA [GTGCAC_site9864] | 8.51 ± 0.28
CAACCATTTGTAGGTAAACACACATTATTATTAATA [CACACA_site8842] | 7.47 ± 0.46
AATATATATAAAAAAGTGCATTAGGATAACCATATA [GTGCAC_site9590] | 11.2 ± 0.57
GTATTATTTTATGATGCATGTGTATTTCATATATGC [TGCATGCA_site660] | 7.74 ± 0.49
ACGTTACATACATATACACACACATATATATATATA [CACACA_site8203] | 9.22 ± 0.39
TTTTTTTTTTTTAATGCACACAGTGAACTTTTACTT [CACACA_site3567] | 11.3 ± 0.36
TATTTTTTTTTTATATGTACATAATTTCAAATAAAT [XGTACX_site7747] | 7.97 ± 0.41
TTATGTTCATTATATGCACACATATATATAAATGTA [CACACA_site8947] | 9.11 ± 0.071
AGTAATAGTTTGTGCACACTCAAGTATATCATAGAT [CACACA_site6082] | 11 ± 0.23
AATAGCAATTTGGGGTGTACACACACCTTATTTAAA [XGTACX_site2234] | 8.04 ± 0.23
ATATTGAAATTAAAAAAATATATGAACAAATGATGA [CACACA_negctrl_site602] | 7.69 ± 0.59
ATGTATATTTTTATGTGTACGTAATAAAACATAATA [XGTACX_site7777] | 8.33 ± 0.27

Sequence | gcPBM binding intensity (ln)
TTTGATAAATTATACACACACAATATATATAAAATA [CACACA_site2023] | 7.72 ± 0.51
GTCAAATTTTTGTGCACACATATATAGTTATTATTA [CACACA_site2241] | 11.2 ± 0.23
TTTGTTATATTTAATACACACATATTATAAACACAT [CACACA_site7703] | 8.07 ± 0.34
GGAAATAATATTATTACACACCAAAATGTATAAAAA [CACACA_site4036] | 8.36 ± 0.85
TTTACTTTTTTTTCTTGTACTCATACATACTATCAT [XGTACX_site4919] | 7.84 ± 0.83
TGGTTTATTTATTAAGTGCATAAATGCAATATATAT | 10.6 ± 0.44
AAGAACCATATTTAAACACACATACCTATATAAATA [CACACA_site7553] | 7.68 ± 0.53
ATAGAAGGCAACTTGGTGCACAAAAAAAAAAATAAT | 11.6 ± 0.25
TGTACACCCAGAAATGCACACACATATATATATATA [CACACA_site8716] | 9.54 ± 0.18
ACATATTTTTAATACACACTCAAAAAAGTACTTAAC [CACACA_site3014] | 8.2 ± 0.28
GTGTGGTTACAGACACGAACACATTTTTTAAATATT [CACACA_negctrl_site83] | 7.83 ± 0.28
TATGAACTTTTGGGGGTGCCTTAAAATGTATATTCT | 11.2 ± 0.53
TTAAAAAAGTAATTAACACACAATAATGTAATGCAT [CACACA_site4176] | 8.18 ± 0.55
GCCCCCAAATTATGTGTGCACTTTATATTCCTGAGA [GTGCAC_site9474] | 10.4 ± 0.23
ATATTTATTTATATGTGTACTTATGTTTATATAAAA [XGTACX_site4250] | 8.02 ± 0.21
CATATGTTATATGTAGTGCATTACTATAGGATTTAT [GTGCAC_site9860] | 11.4 ± 0.64
ATTGCCATTGTTAATGCATGTAACAATTCAGCTCAT [TGCATGCA_site56] | 8 ± 0.83
CTATATTTTTAAAAATGTACTTTATAATAAAATACT [XGTACX_site3593] | 7.83 ± 0.32
TACCTTTTTTATGTTGCACACTGGGATGTTTTCTAA [CACACA_site1653] | 9.51 ± 0.15
GAACAACAACAAAAAAAAAAAAAAAAAAAAAAAAAA [CACACA_negctrl_site199] | 8.12 ± 0.83
ATAAAATATATATGCACACACATATATATTTCATAC [CACACA_site3547] | 9.5 ± 0.14
TATTCCTATATAAAGACACACATATGTAACTACGAT [CACACA_site4139] | 7.68 ± 0.59
TTTTCTCTAAAAAGGTGTACAACTAATAATGCACTG [XGTACX_site6074] | 11.4 ± 0.31
